Results published in PubChem BioAssay (EPA / NIEHS).
Records with an inconclusive call do not appear. Activity calls are given as the source filed them. The calls were made as follows, unless noted: active = hit-call score of the fitted dose curve at least 0.9, where 1 is the maximum; inconclusive = response in the unintended direction; inactive = score below 0.9.

Tests used:
[1] = TOX21_p53_BLA_p3_viability: Viability Assessment in the Tox21 HCT-116 p53 Agonism Beta-lactamase Assay, Phase 3 (AID 2283593);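 also: cells exposed to compound for 16 h before reading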
Outline: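 Cellular ATP was quantified by CellTiter-Glo luminescence, read after 30 min at room temperature. Beforehand, HCT116 cells (4000/well) received compound 5 h post-seeding, 217-fold diluted from DMSO, then incubated 16 h at 37C.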

[2] = TOX21_p53_BLA_p4_viability: Viability Assessment in the Tox21 HCT-116 p53 Agonism Beta-lactamase Assay, Phase 4 (AID 2283597);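 also: hits lower the luminescence signal meaning cytotoxicity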
Outline: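 Cytotoxicity as reduced cellular ATP (CellTiter-Glo luminescence, 30 min room temperature), measured in the same wells following the CCF4 FRET p53 reading. Human HCT-116 cells received compounds in DMSO (217-fold dilution) for 16 h.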

[3] = TOX21_p53_BLA_p5_viability: Viability Assessment in the Tox21 HCT-116 p53 Agonism Beta-lactamase Assay, Phase 5 (AID 2283600)
Outline: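 Viability came from CellTiter-Glo ATP luminescence, read after 30 min at room temperature. Before this, HCT-116 p53-bla cells (4000/well) had 16 hours of compound exposure at 37C, with DMSO stocks diluted 217-fold on transfer.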

[4] = biological target: Cellular tumor antigen p53 (Homo sapiens) (UniProt P04637); assay: TOX21_p53_BLA_p3_ratio: Tox21 HCT-116 p53 Agonism Beta-lactamase Assay, Ratio, Phase 3 (AID 2283596)
Cellular tumor antigen p53 (Homo sapiens), sequence (P04637 whole entry, looked up): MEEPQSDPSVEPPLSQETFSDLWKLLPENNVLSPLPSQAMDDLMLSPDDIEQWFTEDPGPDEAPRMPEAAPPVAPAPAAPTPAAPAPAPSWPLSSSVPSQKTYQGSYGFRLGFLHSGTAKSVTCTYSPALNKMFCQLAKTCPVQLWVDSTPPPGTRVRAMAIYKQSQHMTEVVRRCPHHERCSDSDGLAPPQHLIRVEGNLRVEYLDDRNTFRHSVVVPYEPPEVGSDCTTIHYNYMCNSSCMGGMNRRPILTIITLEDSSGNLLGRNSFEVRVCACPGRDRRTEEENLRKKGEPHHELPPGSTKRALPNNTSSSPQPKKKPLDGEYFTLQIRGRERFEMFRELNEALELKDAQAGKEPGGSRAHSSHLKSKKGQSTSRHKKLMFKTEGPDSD
Outline: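 Cells were seeded at 4000/well, rested 5 h at 37C, then dosed with DMSO compound solutions (217-fold dilution) for 16 h. CCF4-AM substrate was loaded for 2 h at room temperature, and the 460/530 nm emission ratio was fitted for gain of signal versus DMSO.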

[5] = biological target: Cellular tumor antigen p53 (Homo sapiens) (UniProt P04637); assay: TOX21_p53_BLA_p4_ratio: Tox21 HCT-116 p53 Agonism Beta-lactamase Assay, Ratio, Phase 4 (AID 2283601)
Outline: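 Signal is the blue/green (460nm/530nm) ratio of cleaved versus uncleaved CCF4-AM substrate, read after 2 h substrate loading. Cells were HCT116 carrying the p53-responsive beta-lactamase reporter, dosed 16 h at 37C, 5% CO2; CellTiter-Glo measured in parallel.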

[6] = biological target: Cellular tumor antigen p53 (Homo sapiens) (UniProt P04637); assay: TOX21_p53_BLA_p5_ratio: Tox21 HCT-116 p53 Agonism Beta-lactamase Assay, Ratio, Phase 5 (AID 2283599)
Outline: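 Beta-lactamase reporter ratio (blue 460 nm over green 530 nm, 405 nm excitation) after 2 h CCF4-AM loading, in HCT-116 cells exposed 16 h at 37 C to compounds pinned at 217-fold dilution. Increases relative to DMSO baseline scored.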

[7] = CCTE_Harrill_HTTr_Viability_MCF7: CCTE's 6-hour Cell Viability Assessment for the High-Throughput Transcriptomics (HTTr) Platform, in MCF-7 cells cultured in DMEM + 10% fetal bovine serum, Harrill Lab (AID 2284010; active = hit-call score of the fitted dose curve at least 0.9, where 1 is the maximum; inactive = score below 0.9)
Outline: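 Eight-point concentration series, six-hour exposure. Propidium iodide exclusion imaged to assess membrane integrity as a cytotoxicity readout; bidirectional fitting was done with DMSO as negative control and activity baseline.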

[8] = CCTE_Harrill_HTTr_Apoptosis_MCF7: CCTE's 6-hour Apoptosis Assessment for the High-Throughput Transcriptomics (HTTr) Platform, in MCF-7 cells cultured in DMEM + 10% fetal bovine serum, Harrill Lab (AID 2284011; active = hit-call score of the fitted dose curve at least 0.9, where 1 is the maximum; inactive = score below 0.9)
Outline: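 High-content imaging of CellEvent Caspase 3/7 Green signal follows a six-hour exposure, with eight concentrations per chemical. MCF-7 cells grown in DMEM plus 10% fetal bovine serum; activity fitted in both directions against DMSO.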

[9] = CCTE_Harrill_HTTr_CellCount_MCF7: CCTE's Cell Proliferation Assessment for the High-Throughput Transcriptomics (HTTr) Platform, Harrill Lab (AID 2284012);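 also: count of Hoechst-stained nuclei per well by high-content imaging in MCF-7 cells; cells exposed to compound for six hours; intended direction is loss of nuclei count meaning fewer cells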
Outline: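 For this full-screen endpoint, MCF-7 cultures received eight compound dilutions for six hours. Well nuclei counts from Hoechst imaging were analyzed relative to DMSO.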

Measured: outcome

CC(C)Cc1ccc([C@H](C)C(=O)O)cc1
inactive: [1] | [2] | [3]

O=C(Cn1c(=O)sc2ccc(Cl)cc21)N1CCN(CCO)CC1
inactive: [1] | [4] | [2] | [3] | [5]

Oc1ccc(CCNCCCCCCNCCc2ccccc2)cc1O
inactive: [1] | [4] | [2] | [3] | [5]

CC1CCCCN1CCCOC(=O)c1ccccc1 (stereo not given)
inactive: [1] | [4] | [2] | [3] | [5]

Cc1ccc(S(=O)(=O)NC(=O)NC2CCCC2)cc1
inactive: [1] | [4] | [3] | [5]

CCC=C1OC(=O)c2ccccc21
inactive: [1] | [2] | [6] | [3] | [5]

CCOC(=O)[C@H](CCc1ccccc1)N[C@@H](C)C(=O)N1Cc2cc(OC)c(OC)cc2C[C@H]1C(=O)O
inactive: [1] | [4] | [2] | [3]

CN=C(NC#N)Nc1ccc(C2=NNC(=O)CC2C)cc1 (stereo not given)
inactive: [1] | [4] | [5]

CN[C@@H]1[C@@H](O)[C@@H](O[C@@H]2[C@@H](O)[C@H](O[C@H]3O[C@H](CN)[C@@H](O)[C@H](O)[C@H]3O)[C@@H](N)C[C@H]2NC(=O)C(O)CN)OC[C@]1(C)O (stereo not given in full)
inactive: [1] | [4] | [2] | [5]

CCCCC(CC)COC(=O)CC#N (stereo not given)
not listed: [2] | [4] | [6]
inactive: all other assays above

Cn1c(N)nc2nc[nH]c2c1=O
inactive: [1] | [3] | [5]

CN(C)CCCOc1nn(Cc2ccccc2)c2ccccc12
inactive: [4] | [2]

CN(C)CCCN1c2ccccc2Sc2ccccc21
inactive: [4]

CN(C)CCCSc1ccccc1NC(=O)/C=C/c1ccccc1
inactive: [4] | [2]

CCN(CC)CCOc1ccccc1C(=O)CCc1ccccc1
inactive: [4] | [2]

FC(F)(F)c1ccccc1
inactive: [1] | [6] | [3] | [5]

OC1CCCc2ccccc21 (stereo not given)
inactive: [1] | [3] | [5]

COC(=O)c1cc(C(=O)OC)cc(S(=O)(=O)O)c1
inactive: [1] | [6] | [3]

COc1cc(C[C@@H]2NCCc3cc(O)c(O)cc32)cc(OC)c1OC
inactive: [1] | [3] | [5]

CCOC(=O)C(C)(C)C
inactive: [1] | [6] | [3] | [5]

CCCCNc1c(C(=O)OCC)c(C)nc2c1cnn2CC
inactive: [1] | [2] | [3] | [5]
